Assay outcomes from PubChem.
Rows were chosen to be rich in hits. Some 3.5% of all compounds tested hit in one or more screens of this group.
FBW7 activator: FBW7 E3 ligase activators, primary screen, biochemical, AlphaScreen, human; F-box/WD repeat-containing protein 7 (Homo sapiens), Q969H0; normalized activity (activation), % at 26.1 µM; 650,000 compounds, 0.13% hits; AlphaScreen FBW7–phospho-cyclin E peptide binding, activator screen; in the data active means normalized activity above about 1.9%;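 further: purified mutant Fbw7 with reduced substrate affinity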
TEAD-YAP block: TEAD-YAP interaction inhibition, primary screen, TEAD-YAP interaction inhibitor project, luminescence, HEK-TIYL cells; inhibition, % at 9.12 µM; TEAD-Gal4/YAP UAS-luciferase luminescence; 640,000 compounds, 1.4% hits; in the data active means inhibition above about 32%
MITF inh: MITF inhibitors, primary screen, biochemical, AlphaScreen, human; 650,000 compounds, 0.91% hits; AID 1259374, 2018; inhibition, % at 2.6 µM; Microphthalmia-associated transcription factor (Homo sapiens), O75030; AlphaScreen MITF homodimerization, bead proximity signal; in the data active means inhibition above about 50%
Target sequence (O75030 whole entry, looked up): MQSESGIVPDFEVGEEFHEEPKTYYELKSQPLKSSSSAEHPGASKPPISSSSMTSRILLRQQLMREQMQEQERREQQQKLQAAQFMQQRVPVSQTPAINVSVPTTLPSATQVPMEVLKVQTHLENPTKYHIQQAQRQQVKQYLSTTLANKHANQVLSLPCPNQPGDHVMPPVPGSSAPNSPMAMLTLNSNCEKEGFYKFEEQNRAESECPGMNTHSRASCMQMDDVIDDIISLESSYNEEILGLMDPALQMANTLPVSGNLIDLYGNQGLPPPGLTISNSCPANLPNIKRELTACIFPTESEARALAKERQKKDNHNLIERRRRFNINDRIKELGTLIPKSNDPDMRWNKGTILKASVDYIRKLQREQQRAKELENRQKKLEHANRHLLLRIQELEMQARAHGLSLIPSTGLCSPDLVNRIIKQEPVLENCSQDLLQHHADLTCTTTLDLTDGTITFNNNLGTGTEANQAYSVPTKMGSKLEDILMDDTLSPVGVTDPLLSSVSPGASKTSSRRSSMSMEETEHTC
GPR151 ag: activators of human GPR151, primary screen, cell-based, PathHunter beta-arrestin, luminescence; 650,000 compounds, 1% hits; activation, % at 11.2 µM; PathHunter beta-arrestin GPR151 cells; in the data active means activation above about 4.9%
MITF inh conf: MITF inhibitors, retest of hits, confirmation, biochemical, AlphaScreen, triplicate. 4,700 compounds, 16% hits. AlphaScreen MITF homodimerization, biotin/His-MITF beads. inhibition, % at 2.6 µM. shares compounds with MITF inh;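 active means inhibition above a cutoff derived from the DMSO control wells, cut at about 28% in these data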;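 further: inhibitors lower the bead chemiluminescence by keeping MITF from dimerizing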
AS interf DR: AlphaScreen optical interference compounds, dose response, counter-screen, biochemical, HTS; shares compounds with MITF inh; AlphaScreen optical interference counterscreen, cell-free; IC50, µM; 480 compounds, 6% hits; AID 1259373, 2018; call rule not given here
AS interf ctr: AlphaScreen optical interference compounds, counter-screen for MITF inhibitor project, biochemical, triplicate | shares compounds with MITF inh | 4,700 compounds, 7.6% hits | LysRS AlphaScreen counterscreen, signal interference | inhibition, % at 2.6 µM;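 active means inhibition above a cutoff derived from the DMSO control wells, cut at about 30% in these data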
Hits are given with their value.

For COc1ccccc1OCCn1cc(C(=S)N2CCOCC2)c2ccccc21 the results were FBW7 activator inactive, TEAD-YAP block inactive, MITF inh inactive and GPR151 ag inactive.
`Cc1ccc(S(=O)(=O)NCc2nnc(SCc3ccccn3)n2C)cc1` gave FBW7 activator inactive, TEAD-YAP block inactive, MITF inh inactive and GPR151 ag inactive.
For COc1ccc(C(=O)Nc2ccccc2)cc1S(=O)(=O)Nc1cc(C)on1 the results were FBW7 activator inactive, TEAD-YAP block inactive, MITF inh 69.3, GPR151 ag inactive, MITF inh conf inactive and AS interf ctr inactive.
Screening Fc1ccccc1OCCN1CCN(Cc2ccccc2)CC1 returned FBW7 activator inactive, TEAD-YAP block inactive, MITF inh 72.6, GPR151 ag inactive, MITF inh conf inactive and AS interf ctr inactive.
`COc1ccc(CCN2C(=O)CC(C(=O)Nc3ccc(F)cc3)SC2=Nc2ccc(Cl)cc2)cc1OC` (configuration not stated) gave FBW7 activator inactive, TEAD-YAP block inactive, MITF inh inactive and GPR151 ag inactive.
Screening CCCN1CCc2c(C(=O)OC)c(OCCc3ccccc3F)cc(=O)n2CC1 returned FBW7 activator inactive, TEAD-YAP block inactive, MITF inh inactive and GPR151 ag inactive.
`CC(=O)Nc1ccc(S(=O)(=O)N2CCN(CC3CC4C=CC3C4)CC2)cc1` (configuration not stated) gave FBW7 activator inactive, TEAD-YAP block inactive, MITF inh 51, GPR151 ag inactive, MITF inh conf inactive and AS interf ctr inactive.
For O=[N+]([O-])c1cccc(CN2CCN(c3ccccn3)CC2)c1 the results were FBW7 activator inactive, TEAD-YAP block inactive, MITF inh 51, GPR151 ag inactive, MITF inh conf inactive and AS interf ctr inactive.
For Cc1ccc(C(=O)/C=C\Nc2ccccc2[N+](=O)[O-])cc1 the results were FBW7 activator inactive, TEAD-YAP block inactive, MITF inh inactive and GPR151 ag inactive.
`CCCNc1nc(Nc2ccccn2)nc2c1ncn2-c1ccccc1` gave FBW7 activator inactive, TEAD-YAP block inactive, MITF inh inactive and GPR151 ag inactive.
Screening O=C(O)CNC(=O)CC1S/C(=N/N=C2\CSC(=O)N2)NC1=O (configuration not stated) returned FBW7 activator inactive, TEAD-YAP block inactive, MITF inh 88, GPR151 ag inactive, MITF inh conf 80 and AS interf ctr 100.
Screening COc1cccc(C2CC(c3cccs3)=NN2C(=O)CSc2nnc(CNC(=O)c3ccccc3F)n2Cc2ccccc2)c1OC (configuration not stated) returned FBW7 activator inactive, TEAD-YAP block inactive, MITF inh inactive and GPR151 ag inactive.
CC(=O)Nc1ccc(Nc2ncnc3c2nc(-c2cccc(C(C)=O)c2)n3C(C)C)cc1 was read as FBW7 activator inactive, TEAD-YAP block inactive, MITF inh inactive and GPR151 ag inactive.
For COc1cc(CN2CCN(CC3CC4C=CC3C4)CC2)cc(OC)c1OC (configuration not stated) the results were FBW7 activator inactive, TEAD-YAP block inactive, MITF inh 56, GPR151 ag inactive, MITF inh conf inactive and AS interf ctr inactive.
For CC(NC(=O)CCSCc1ccccc1F)c1ccccc1 (configuration not stated) the results were FBW7 activator inactive, TEAD-YAP block inactive, MITF inh 58.8, GPR151 ag inactive, MITF inh conf inactive and AS interf ctr inactive.
`Cc1c(C)n(C(=O)CN2CCN(c3ccccn3)CC2)c2ccccc12` gave FBW7 activator inactive, TEAD-YAP block inactive, MITF inh inactive and GPR151 ag inactive.
COc1cccc2c1OC1(CCCCC1)N1N=C(c3ccc(C)o3)CC21 (configuration not stated) was read as FBW7 activator inactive, TEAD-YAP block inactive, MITF inh inactive and GPR151 ag inactive.
Screening Cc1nc(C(C)NC(=O)Cn2nnnc2CN(C)C(C)C)cs1 (configuration not stated) returned FBW7 activator inactive, TEAD-YAP block inactive, MITF inh inactive and GPR151 ag inactive.
Screening COc1cccc(CNc2c(C)cnc3c2c(=O)n(C)c(=O)n3C)c1 returned FBW7 activator inactive, TEAD-YAP block inactive, MITF inh inactive and GPR151 ag inactive.
Screening CN(C)C(=O)C1C2NC(=S)N(c3ccc(Br)cc3)C1(C)Oc1ccc(Cl)cc12 (configuration not stated) returned FBW7 activator inactive, TEAD-YAP block inactive, MITF inh 68.1, GPR151 ag inactive, MITF inh conf inactive and AS interf ctr inactive.
For CCc1cc(=O)oc2cc(OC)c(Cl)cc12 the results were FBW7 activator inactive, TEAD-YAP block inactive, MITF inh 88, GPR151 ag inactive, MITF inh conf inactive and AS interf ctr inactive.
O=C(NNC(=S)NC1CCCCC1)C(=O)NNC(=S)NC1CCCCC1 was read as FBW7 activator inactive, TEAD-YAP block inactive, MITF inh 62.2, GPR151 ag inactive, MITF inh conf inactive and AS interf ctr inactive.
For O=C(Nc1sc2c(c1C(=O)NC1CCCCC1)CCC2)c1cccnc1 the results were FBW7 activator inactive, TEAD-YAP block inactive, MITF inh inactive and GPR151 ag inactive.
`Cn1c(CN2CCOCC2)nc(=O)c2ccccc21` gave FBW7 activator inactive, TEAD-YAP block inactive, MITF inh 53.3, GPR151 ag inactive, MITF inh conf inactive and AS interf ctr inactive.
CCOc1ccc(NC(=O)NCCN2CCN(c3cccc(Cl)c3)CC2)cc1 was read as FBW7 activator inactive, TEAD-YAP block inactive, MITF inh inactive and GPR151 ag inactive.
For CCOC(=O)c1c(-c2ccccc2)csc1NC(=O)CCN1CCN(C)CC1 the results were FBW7 activator inactive, TEAD-YAP block inactive, MITF inh inactive and GPR151 ag inactive.
For CC(C)c1ccc(OCCCCN2CCNCC2)cc1 the results were FBW7 activator inactive, TEAD-YAP block inactive, MITF inh 62, GPR151 ag inactive, MITF inh conf inactive and AS interf ctr inactive.
CCNc1ncc(C)c(NCCCN2CCCC2=O)n1 was read as FBW7 activator inactive, TEAD-YAP block inactive, MITF inh inactive and GPR151 ag inactive.
COc1ccc(CN2CCN(c3ccccn3)CC2)cc1O was read as FBW7 activator inactive, TEAD-YAP block inactive, MITF inh inactive and GPR151 ag inactive.
`CSc1ccc(CN2CCC(O)CC2)cc1` gave FBW7 activator inactive, TEAD-YAP block inactive, MITF inh inactive and GPR151 ag inactive.
